This excerpt belongs to a sample that is enriched for hits.
PL biosyn Enam = animal cell phospholipid biosynthesis inhibition, Enamine screen; ZR-82 CHO cells, pyrene fatty acid UV survival, CellTiter Blue; peroxisome-deficient CHO-K1 mutant line; plus DGAT-1, DGAT-2 and ACAT inhibitors; AID 1347385; calls only at 10 µM; hit rate 0.4% among 20,000;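 active means cell survival signal 2 SD away from solvent-only control wells, confirmed on one or two retests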;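 further: 3 h compound exposure then viability read about one day after UV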
Each line names hits and unclear results; the compound was inactive in the other large screens.

O=C1CCCC(O)=C1N=Nc1ccc2c(c1)OCO2	none
Cn1/c(=N/NC(=O)CN2CCSC2=O)sc2ccccc21	none
CN(C)c1ccc(N=Nc2ccc(SC(F)(F)F)cc2[N+](=O)[O-])cc1	none
CCN(CC)c1ccc2c(c1)OC(=O)N(c1ccc(Cl)c(Cl)c1)P2(=Nc1ccc([N+](=O)[O-])cc1)N(CC)CC (stereo not drawn)	none
Oc1ccc2ccccc2c1N=Nc1ccc2c(c1)OCCO2	PL biosyn Enam active
O=C(CSc1ncn[nH]1)N1N=C(c2cccs2)CC1c1cccs1 (stereo not drawn)	none
Cc1nc(N)sc1C	none
O=S1(=O)CC/C(=N/Nc2ccc(Cl)cc2)c2cc(F)ccc21	PL biosyn Enam active
O=[N+]([O-])c1ccc(N=Nc2ccc(N(CCO)CC(F)(F)C(F)F)cc2)c(Cl)c1	PL biosyn Enam active
Cn1cccc1C=C(c1nc2ccccc2s1)c1nc2ccccc2s1	PL biosyn Enam active
Oc1ccc2ccccc2c1N=Nc1ncn[nH]1	none
CN(C)C(=O)CSc1ncnc2sccc12	none
Cc1noc(C)c1C(=O)O	none
O=C(N=C1N=C2C=CC=CN2Cc2ccccc21)c1cc[n+]([O-])cc1	none
O=C(Cn1nnc(-c2cccs2)n1)c1ccc[nH]1	none
c1ccc2sc(NN=C3CCCCCC3)nc2c1	none
CCN(CC)S(=O)(=O)c1ccc(N=Nc2sc(N)nc2C)cc1	none
Cc1[nH]c2ccccc2c1N=Nc1c(C)n(C)n(-c2ccccc2)c1=O	none
CCCCn1c(N)c(N(CC(C)C)C(=O)CCCSc2nnnn2C)c(=O)[nH]c1=O	none
Cc1ccc(C(=O)CSc2nnc(Cc3cccs3)n2C2CC2)s1	none
Cc1nccn1CC(O)Cn1c2ccc(Cl)cc2c2cc(Cl)ccc21 (stereo not drawn)	none
NC1=[N+](CC(=O)c2ccccc2)Cc2ccccc21	none
Cc1[nH]c2ccccc2c1N=Nc1ccc(F)cc1	PL biosyn Enam active
C/C(=N\NC(=S)NC1CCCCC1)c1cccs1	PL biosyn Enam active
C(=C(c1nc2ccccc2s1)c1nc2ccccc2s1)c1cccs1	none
C(=C(c1nc2ccccc2s1)c1nc2ccccc2s1)c1ccc(-c2ccccc2)cc1	none
Cc1[nH]c2ccccc2c1N=Nc1cccnc1	none
Cc1[nH]c2ccccc2c1N=Nc1ccc2c(c1)OCO2	PL biosyn Enam active
Cc1nc(N)sc1N=Nc1ccc(Br)cc1	PL biosyn Enam active
CCOC(=O)c1c(N=CN(C)C)sc(C(=O)OC)c1C	none
C=CCNC(=S)N/N=C1\CCS(=O)(=O)c2ccccc21	none
CCNC(=S)N/N=C(\C)c1cccs1	none
CCOC(=O)c1sc(N=Nc2c(O)[nH]c(=S)[nH]c2=O)c(C(=O)OCC)c1C	none
c1ccc2c(c1)CC/C(=N\Nc1nc3ccccc3s1)C2	none
NC(=O)N/N=C1\CCS(=O)(=O)c2ccc(F)cc21	none
O=S1(=O)CC/C(=N/Nc2nc3ccccc3s2)c2cc(F)ccc21	PL biosyn Enam active
O=S(=O)(NC(=S)NC1CCCCC1)c1cccs1	none
CCOC(=O)c1sc(N=Nc2[nH]c(C)c(C(=O)OCC)c2C)c(C(=O)OCC)c1C	PL biosyn Enam active
O=C1c2ccccc2S(=O)(=O)NN1CCN1C(=O)c2ccccc2S1(=O)=O	none
N=C1C(c2nc3ccccc3c(=O)[nH]2)=C(O)CN1c1ccc([N+](=O)[O-])cc1	none
CCOC(=O)CC1C(=O)NCCN1c1nc2ccccn2c(=O)c1/C=C1\SC(=S)N(CC2CCCO2)C1=O (stereo not drawn)	none
CCCc1cc(C(=O)Nc2nnc(CC)s2)sc1C	none
Oc1ccc(N=Nc2ccc3c(c2)OCCO3)c2ncccc12	none
COC(=O)c1sc(N)c(C(=O)OC)c1CSc1nnc(N)s1	none
Fc1cc2c(c(COn3nnc4ccccc43)c1)OC(c1ccccc1)OC2 (stereo not drawn)	none
